Screening results as filed in PubChem.
RORgamma inh = inhibitors of mouse ROR gamma transcriptional activity; P51450; Potency, µM (doses to about 53.6 µM), inactives show at the highest dose activity change, negative = inhibition, usual class: inhibitors; AID 2551; hit rate 5.4% among 310,000; Drosophila S2 Gal4-RORgamma UAS-luciferase reporter, 20 h; further: potency means the concentration at half of the fitted maximal effect; nearly all actives have a fitted effect of over 60% in size
Target sequence (P51450 whole entry, looked up, the tested form may be a part): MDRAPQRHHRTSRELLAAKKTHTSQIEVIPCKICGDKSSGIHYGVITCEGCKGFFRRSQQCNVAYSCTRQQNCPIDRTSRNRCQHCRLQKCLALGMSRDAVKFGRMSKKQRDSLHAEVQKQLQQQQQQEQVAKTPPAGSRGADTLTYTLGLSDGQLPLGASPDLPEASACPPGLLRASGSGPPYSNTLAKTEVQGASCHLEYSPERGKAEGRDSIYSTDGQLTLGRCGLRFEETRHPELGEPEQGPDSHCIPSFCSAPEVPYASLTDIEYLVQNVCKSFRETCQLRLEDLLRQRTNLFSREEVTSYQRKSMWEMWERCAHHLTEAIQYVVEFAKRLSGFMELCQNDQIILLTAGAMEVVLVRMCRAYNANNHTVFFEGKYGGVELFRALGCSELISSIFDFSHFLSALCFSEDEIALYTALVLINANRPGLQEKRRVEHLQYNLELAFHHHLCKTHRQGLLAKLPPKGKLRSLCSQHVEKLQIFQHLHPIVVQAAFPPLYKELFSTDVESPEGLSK
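In this cell-based reporter format, copper sulfate (700 uM final) drives Gal4–ROR gamma fusion expression from a metallothionein promoter in Drosophila Schneider cells; compounds preincubated 1 hr, reporter read after 20 hr at ambient temperature.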
LDHA block = inhibitors of human lactate dehydrogenase A. purified LDHA, NADH/diaphorase-resazurin fluorescence; active compounds read low. AID 1347041. P00338. activity change, % (values are at about 110 or 230 µM). hit rate 0.15% among 480,000; in the data active means activity change below about -30%; inconclusive means mostly about -25% to -30%;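 further: plate controls were DMSO wells for no effect and wells without enzyme for full effect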
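LDH5 2 nM; NADH 0.06 mM, pyruvate 0.2 mM; 200 mM Tris pH 7.4, EDTA, Tween-20; 5 min RT. Detection: diaphorase 0.133 mg/mL + resazurin 37 µM, fluorescence ex540/em590 at 0 and 20 min; normalized to enzyme-free and DMSO wells.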
IL-1B inflam inh = inhibitors of inflammasome signaling (IL-1 beta secretion); hit rate 4.7% among 360,000; AID 743279; activity change, % at 57.5 µM; THP-1 LPS/ATP IL-1B secretion, AlphaLISA, 16 h; active compounds read low; in the data active means activity change below about -50%; inconclusive means mostly about -30% to -49%
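THP-1 cells pretreated 1 hr with compounds (up to 57.5 uM final), then stimulated with LPS (250 ng/mL final) plus ATP (1.25 mM final); secreted IL-1B measured by AlphaLISA after 16 hr, decreased signal indicating inhibition.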
VP16 counter = inhibits Gal4-VP16 luciferase reporter, ROR gamma counter-screen; Drosophila S2 Gal4-VP16 UAS-luciferase, luminescence, 20 h; Potency, µM (highest dose often 53.6 µM), without a hit: top-dose activity, negative = inhibition, usual class: inhibitors; hit rate 3.5% among 310,000; AID 2546;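 further: Gal4-VP16 expression switched on by copper sulfate through the metallothionein promoter; potency means the concentration at half of the fitted maximal effect; nearly all actives have a fitted effect of over 50% in size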
DT40 TDP1 no CPT = qHTS for Inhibitors of human tyrosyl-DNA phosphodiesterase 1 (TDP1): qHTS in cells in absence of CPT. DT40 Tdp1-/- hTDP1 cells, no CPT, ATP luminescence, 48 h. Potency, µM (doses to about 46.2 µM), without a hit: at the top dose activity change, negative = growth inhibition, usual class: inhibitors. hit rate 15% among 420,000. AID 686978, 2013; further: potency means the concentration at half of the fitted maximal effect; nearly all actives have a fitted effect of over 55% in size
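A cellular qHTS used chicken DT40 cells lacking endogenous Tdp1 but carrying stably transfected human TDP1. Compounds were applied without camptothecin, and cell growth kinetics were judged by ATP-dependent luminescence after ≥48 hr.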
TDP1 cell CPT = DT40-hTDP1 cell growth loss with CPT; AID 686979; Potency, µM (doses to about 46.2 µM), without a hit: top-dose activity change, negative = growth inhibition, usual class: inhibitors; chicken DT40 Tdp1-/-;hTDP1 cells + 20 nM CPT, ATP luminescence, 48 h; hit rate 12% among 420,000; further: potency means the concentration at half of the fitted maximal effect; nearly all actives have a fitted effect of over 55% in size
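Chicken DT40 Tdp1-/- cells stably complemented with human TDP1 were seeded at 400 cells/well in medium containing 20 nM camptothecin, exposed to pin-transferred compounds, and grown at 37 °C for at least 48 hr. Viability was read as ATP luminescence.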
* marks the source's active call; other numbers are inactive results; ? = inconclusive; . = no result shown. Compounds with a hit are over-represented: about 18% of the library has one in this group of screens. Unless noted, the call rests on the fitted dose curve; in most records, active means well fitted curve in the direction sought with a large enough effect; inconclusive means small, poorly fitted or top-dose-only effect, or another doubt; inactive means no such curve, though single readings can be large; an effect the other way counts as inactive or inconclusive. Unless noted, on the % scale 0 is the no-effect control and ±100 the full control effect.

SMILES	RORgamma inh	LDHA block	IL-1B inflam inh	VP16 counter	DT40 TDP1 no CPT	TDP1 cell CPT
COc1cc(C2CC(=O)Nc3c2ncn3-c2cccc(C(F)(F)F)c2)cc2c1OCO2 (stereo unspecified)	.	33	.	.	.	.
COc1ccccc1NC(=O)C(=O)N1N=C(C(C)C)CC1(O)C(F)(F)F (stereo unspecified)	10µM*	-8	8	?	5%	-1%
CCOC(=O)N1CCN(C(=O)Cn2nc(-c3ccccc3)ccc2=O)CC1	.	2	.	.	.	.
CC(Sc1nc2ccccc2s1)C(=O)NC1(C#N)CCCCC1 (stereo unspecified)	.	4	.	.	.	.
Cc1ccccc1N(C(=O)Cc1c[nH]c2ccccc12)C(C(=O)NC1CCCCC1)c1ccco1 (stereo unspecified)	4%	-6	-4	-14%	9.2µM*	21µM*
CCOC(=O)c1c(-c2ccc(C)cc2)csc1/N=C/N(C)C	11%	6	-11	6%	?	?
Cc1ccc(S(=O)(=O)Nc2cccc(C(=O)NCC(c3ccco3)N(C)C)c2)cc1F (stereo unspecified)	.	-3	-8	.	21µM*	?
Cc1nc(C)c(CC(=O)Nc2nnc(C3CCCCC3)s2)c(=O)[nH]1	.	17	.	.	.	.
COc1ccc(-n2c(N)c(C#N)c3ccc([N+](=O)[O-])cc3c2=O)cc1	33%	29	0	1%	-1%	-24%
CCc1sc(C(=O)NCCc2ccc(S(N)(=O)=O)cc2)cc1Br	20%	-1	?	2%	16µM*	?
Cc1ccc(Oc2nnc(-c3ccccc3)c3ccccc23)cc1	16%	-10	-20	-4%	?	21µM*
Cc1cc2c(cc1S(=O)(=O)N1CCC(C(=O)N3CCCC3)CC1)OCC(=O)N2	.	11	.	.	.	.
CCCc1cc(=O)oc2cc(OCC(=O)C(C)(C)C)ccc12	.	3	.	.	.	.
Cc1ccc(C)n1-c1ccc(C(=O)NC2CCN(Cc3ccccc3)CC2)cc1	14%	-7	-59*	-15%	21µM*	?
CCCCCCNc1ccc(/C=C/c2ccnc3ccccc23)cc1	.	-4	.	.	13µM*	16µM*
CCc1ccccc1NC(=O)N1CCCc2ccccc21	15%	-1	6	-8%	2%	-22%
CCCCCNC(=O)C(c1ccccc1)n1c(=O)c(-c2cc3ccccc3[nH]2)nc2ccccc21 (stereo unspecified)	.	0	40	.	?	?
Clc1cc(Cl)c(Cl)cc1Cl	12%	-2	-3	-3%	-21%	-19%
Cc1cc(C)c2sc(N(CCCN(C)C)C(=O)CN3C(=O)c4ccccc4C3=O)nc2c1	-38%	0	0	?	?	?
CN(C(=O)c1ccc(NC(=O)Cc2ccc(NC(=O)C3CCN(C(=O)CCc4ccccc4)CC3)cc2)cc1)C1CCCC1	.	0	19	.	21µM*	23µM*
Cc1cc(-c2c(C)[nH]n(-c3ccccc3)c2=O)n[nH]1	0.4µM*	2	-2	1µM*	4.1µM*	2.9µM*
CCN(CC)S(=O)(=O)NCCNS(=O)(=O)N(CC)CC	.	-3	.	.	.	.
Cc1ccc(CN2CCC(NC(=O)c3ccccc3)CC2)cc1	2%	-3	0	-16%	18µM*	?
CCc1nc2c(cnn2-c2ccc(C)cc2)c(=O)n1-c1ccc(OC)c(Cl)c1	.	-4	.	.	.	.
O=c1cnn(-c2ccc(Cl)cc2Cl)c(-c2ccccc2)c1	14%	-7	-17	-5%	23µM*	?
Cc1oc(-c2cccc(NC(=O)c3ccccn3)c2)nc1CNC(=O)C#Cc1ccccc1	.	.	.	.	23µM*	?
O=C(c1ccccc1)N1N=C(c2ccco2)CC1c1cccs1 (stereo unspecified)	2%	-3	-14	-17%	21µM*	?
Cc1ccc(C)c(N2CCN(C(=O)c3ccc(-c4nc(COc5ccccc5)c(C)o4)cc3)CC2)c1	.	0	.	.	15µM*	23µM*
COc1cc(OC)c2c(C)cc(=O)oc2c1C(CCN1CCCC(C)C1)c1ccc(N(C)C)cc1 (stereo unspecified)	-27%	.	.	4%	.	.
